{
  "source": "ChEMBL document CHEMBL3988442",
  "about": "“University of Dundee, Small-Polar-MMV Screening Library” (2021)",
  "note": "In all, about 48,000 compounds went through this assay and about 13,000 (27%) showed an effect of 50% or more. The list shows a part of the results.",
  "data": [
    {"test_system": "Wolbachia pipientis", "assay": "Anti-Wolbachia Cell-Based Screen", "assay_type": "functional", "design": "scale not given: in the data most compounds retested in dose-response had high values", "conditions": "5 µM", "units": {"Percent Effect": "%"}, "values": [
      {"smiles": "Cn1cccc1C(=O)N1CCC2(CC1)CCN2S(C)(=O)=O", "Percent Effect": -0.7561},
      {"smiles": "Cc1cncc(C2CCN(Cc3cccn3C)CC2)n1", "Percent Effect": 121.9},
      {"smiles": "Cc1nc2c(c(=O)n1C)CN(C(=O)C1CCN(C(=O)C3CCC3)CC1)C2", "Percent Effect": -3.258},
      {"smiles": "CCN(CC)C(=O)[C@@H]1C[C@H](N)CN1c1noc(-c2ccccc2)n1", "Percent Effect": 2.719},
      {"smiles": "CCC1(CO)CCCN(Cc2nccn2Cc2ccccc2)C1", "note": "(stereo unspecified)", "Percent Effect": 7.742},
      {"smiles": "CC(=O)N1CCc2ccc(S(=O)(=O)N3CCCCC3C)cc21", "note": "(stereo unspecified)", "Percent Effect": -39.69},
      {"smiles": "COc1cc(C2(C(=O)NC3CCN(C4CC4)CC3)CC2)ccc1C", "Percent Effect": -9.965},
      {"smiles": "CN(C)C(=O)NCc1nnc2n1CCN(Cc1ccsc1)C2", "Percent Effect": 3.865},
      {"smiles": "COCc1nc(C(=O)NS(=O)(=O)c2ccc(C)c(C)c2)cs1", "Percent Effect": -2.372},
      {"smiles": "CSCCN(C)Cc1ccc(F)cc1C#N", "Percent Effect": -7.692},
      {"smiles": "Cc1cc(NC(=O)c2ccc(C)c(F)c2)[nH]n1", "Percent Effect": 2.098},
      {"smiles": "N#Cc1cn(C2CC2)c(=O)n(Cc2noc(-c3ccsc3)n2)c1=O", "Percent Effect": -8.2},
      {"smiles": "CCN(CC)CCNC(=O)c1nn(CC)cc1Cl", "Percent Effect": 13.81},
      {"smiles": "CN(C)C(=O)[C@H]1C[C@@H]2CN(CCc3ccccc3)C[C@H]1O2.O=C(O)C(F)(F)F", "Percent Effect": 12.58},
      {"smiles": "CS(=O)(=O)N1CCCC12CCCN(C(=O)c1ccnnc1)C2", "note": "(stereo unspecified)", "Percent Effect": 0.7841},
      {"smiles": "O=C(c1cncc(F)c1)N1CCC(c2ncc[nH]2)CC1", "Percent Effect": 103.6},
      {"smiles": "Cc1nc(C(=O)NCc2ccccn2)cc(C2CCCN2)n1", "note": "(stereo unspecified)", "Percent Effect": 186.5},
      {"smiles": "N#Cc1cnc(N2Cc3cnn(Cc4ccc(F)cc4)c3C2)nc1N", "Percent Effect": -0.8846},
      {"smiles": "CCS(=O)(=O)N1CCC2(CN(C(=O)c3cn(C)cn3)C2)C1", "Percent Effect": -4.508},
      {"smiles": "COc1ccccc1S(=O)(=O)N1CCC(Oc2cccnn2)CC1", "Percent Effect": -12.85},
      {"smiles": "CC(NC(=O)Cc1cc2c(cc1Cl)OCCO2)c1ccncn1", "note": "(stereo unspecified)", "Percent Effect": -8.722},
      {"smiles": "CCN1CCOC(CNCc2csc(C)n2)C1", "note": "(stereo unspecified)", "Percent Effect": 88.2},
      {"smiles": "CCCn1cc(C(=O)NC(C)c2c(C)nn(CC)c2C)c(C)n1", "note": "(stereo unspecified)", "Percent Effect": 107.4},
      {"smiles": "CCc1nnc(CN2CCN(C(=O)c3cc4ccccc4[nH]3)CC2)o1", "Percent Effect": 0.1099},
      {"smiles": "Cc1nc(NC(=O)CN2CCc3c(nc(C(C)C)n3C)C2)sc1C", "Percent Effect": -4.598},
      {"smiles": "Cc1nc(CN(Cc2cccnc2)Cc2ccsc2)c[nH]1", "Percent Effect": -3.654},
      {"smiles": "COc1c(C)cnc(CN(C)C(=O)c2cccnc2N(C)C)c1C", "Percent Effect": -5.056},
      {"smiles": "CN(CC(F)(F)F)C(=O)CNC(=O)Cc1cccc(O)c1", "Percent Effect": -3.923},
      {"smiles": "CCC1CN(C(=O)c2ccccc2N2CCOCC2)CCN1C(C)C", "note": "(stereo unspecified)", "Percent Effect": 8.112},
      {"smiles": "CN1C[C@H](O)C[C@H]1c1nc(-c2ccc3c(c2)OCO3)no1", "Percent Effect": -5.095},
      {"smiles": "CO[C@@H]1CN(c2ccccc2)S(=O)(=O)[C@@]12CCN(Cc1ccccc1)C2", "Percent Effect": 116.8},
      {"smiles": "CN(C)CCNC(=O)C1Cc2nc(-c3ccccc3)sc2N1CC1CC1.O=C(O)C(F)(F)F", "note": "(stereo unspecified)", "Percent Effect": 101.2},
      {"smiles": "Cc1ccc(-n2nc(C)c3c(C)cc(OCC(=O)NC(C)C)nc32)cc1", "Percent Effect": 109.8},
      {"smiles": "CCS(=O)(=O)c1ccc(NCc2csc(C(C)C)n2)cc1", "Percent Effect": 5.353},
      {"smiles": "Cc1cc(N2CCC(Cc3cccnc3)CC2)ncn1", "Percent Effect": 156},
      {"smiles": "Cc1cnc(N2CCC3(CCCN(c4ncc(F)cn4)C3)C2)nc1", "note": "(stereo unspecified)", "Percent Effect": 103},
      {"smiles": "CNC(=O)C1CN(C(=O)c2cccs2)CCN(S(C)(=O)=O)C1", "note": "(stereo unspecified)", "Percent Effect": 103.3},
      {"smiles": "Cc1noc(CCCC(=O)N2CSCC2C(=O)NCC2CC2)n1", "note": "(stereo unspecified)", "Percent Effect": 8.382},
      {"smiles": "Cn1nccc1-c1nc2c(cc1C(=O)O)CCN(CC1CC1)CC2", "Percent Effect": -6.641},
      {"smiles": "Cc1ccc2c(c1)C1(CCN(C(N)=O)CC1)CN2C(=O)N(C)C", "Percent Effect": 10.3},
      {"smiles": "COC[C@@]12CC[C@@H](N3CCOCC3)C[C@H]1CCN(c1cc(C)ccn1)C2", "Percent Effect": -3.135},
      {"smiles": "CN(C)C(=O)N1CCN(Cc2nc3ccccc3[nH]2)[C@H]2CS(=O)(=O)C[C@H]21", "Percent Effect": -17.35},
      {"smiles": "COCCN(Cc1ccsc1)C(=O)c1c(C)cc(C)[nH]c1=O", "Percent Effect": -10.51},
      {"smiles": "O=C(CCN1CCCCCC1c1ccco1)N1CCOCC1", "note": "(stereo unspecified)", "Percent Effect": 1.206},
      {"smiles": "Cc1nn(-c2ccccc2)c(C)c1CNC(=O)NC1CC1", "Percent Effect": 9.435},
      {"smiles": "COc1ccnc(N2CCN(C(=O)Cc3csc(C)n3)CC2)n1", "Percent Effect": 124.6},
      {"smiles": "CN(Cc1cccc(F)c1)C(=O)c1ccncc1Cl", "Percent Effect": -2.45},
      {"smiles": "CCS(=O)(=O)N(C)C1CCN(c2cccc(F)c2C(C)=O)CC1", "Percent Effect": 1.671},
      {"smiles": "CCCNC(=O)N1CCCC2(CCC(=O)N(CCc3c[nH]cn3)C2)C1", "note": "(stereo unspecified)", "Percent Effect": 12.8},
      {"smiles": "Cc1noc(C)c1CN1CC[C@H]2OCC[C@@H](C(=O)NCC3CC3)[C@@H]2C1.O=C(O)C(F)(F)F", "Percent Effect": -16.42},
      {"smiles": "CCCS(=O)(=O)N1CCN(CC(F)(F)F)CC1", "Percent Effect": 16.36},
      {"smiles": "Cc1cnn(C2CCCN(C(=O)CCCc3ccccn3)C2)c1", "note": "(stereo unspecified)", "Percent Effect": 102.3},
      {"smiles": "c1cnn(Cc2ccc(CN3CCC4(CCCNC4)C3)cc2)c1", "note": "(stereo unspecified)", "Percent Effect": 7.706},
      {"smiles": "Cc1cccnc1NC(=O)C(C)Cn1nc(C(F)(F)F)cc1C", "note": "(stereo unspecified)", "Percent Effect": 5.887},
      {"smiles": "CCN(CC)C(=O)c1cnc(Sc2nccn2C)c(Cl)c1", "Percent Effect": -3.996},
      {"smiles": "O=c1cc(CN(CCO)C2CC2)nc2ccc(Br)cn12", "Percent Effect": 3.193},
      {"smiles": "Cc1cc(C(=O)N2CCCC2)ccc1NCCO", "Percent Effect": -9.298},
      {"smiles": "Cn1cc(C(=O)NC2CCN(C(=O)NCCSC(F)(F)F)CC2)cn1", "Percent Effect": 19.88},
      {"smiles": "Cc1cccc(CN2CCC3(CCCN(C(=O)NC(C)C)C3)C2=O)n1.O=C(O)C(F)(F)F", "note": "(stereo unspecified)", "Percent Effect": -6.059},
      {"smiles": "CS(=O)(=O)N1Cc2ccnn2CC(C(=O)NCc2cccnc2)C1.O=C(O)C(F)(F)F.O=C(O)C(F)(F)F", "note": "(stereo unspecified)", "Percent Effect": 101.4},
      {"smiles": "O=C(CCCc1ccccc1)N1CCC(Nc2cccnn2)CC1", "Percent Effect": 109.6},
      {"smiles": "OCC1(O)CCCN(Cc2nnc(-c3ccccc3)o2)CC1", "note": "(stereo unspecified)", "Percent Effect": 97.17},
      {"smiles": "Cc1nc(N2CCN(S(C)(=O)=O)CC2)cc(-n2cnc(C)c2C)n1", "Percent Effect": -12.66},
      {"smiles": "CN(CC(=O)N1CCC(Oc2ccccc2)CC1)c1cnccn1", "Percent Effect": -0.02384},
      {"smiles": "c1cnn(CC2CN(CC3CCCCC3)CCO2)c1", "note": "(stereo unspecified)", "Percent Effect": 102.2},
      {"smiles": "CC(C)N1CC(C(=O)N2CCc3c(nc(CC4CC4)[nH]c3=O)C2)CC1=O", "note": "(stereo unspecified)", "Percent Effect": -6.23}
    ]}
  ]
}
